# A selection: hits, their analogues and other compounds. The true share with any hit is near 1.3%.
# MEP2 TOR yeast – alters MEP2-GFP fluorescence in TOR pathway yeast screen; S. cerevisiae MEP2-GFP strain, flow cytometry GFP, 3 h; 100% = DMSO control level; GFP response vs DMSO, % at 10 µM; actives 0.51% (n = 330,000); AID 2016;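 active = GFP response versus DMSO above a set limit, roughly screen mean plus 3 SD, cut at about 180% in these data; inconclusive = fewer than 70 cells counted for a yeast strain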;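 note: median GFP fluorescence of the barcode-gated MEP2-GFP cells per well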
# CIT2 TOR yeast – alters CIT2-GFP fluorescence in TOR pathway yeast screen. actives 0.065% (n = 320,000). S. cerevisiae CIT2-GFP strain, flow cytometry, 3 h; 100 means same as DMSO wells. GFP response vs DMSO, % at 10 µM;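 active = GFP response relative to DMSO above a set limit, near the screen mean plus 3 SD, cut at about 150% in these data; inconclusive = Fewer than 70 cells measured for a yeast strain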;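 note: ratio of well median GFP fluorescence to mean of DMSO wells on the plate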
# Efflux pump inh – inhibitors of Candida antifungal efflux pumps expressed in yeast. S. cerevisiae Candida pump triplex, Nile Red efflux. inhibition, % at 10 µM. actives 0.44% (n = 330,000). AID 485275;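 active = plate passing quality check with inhibition over a set limit, or well fluorescence over plate mean plus 4 SD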;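 note: Nile Red retained in pooled yeast measured as flow cytometry median fluorescence; 0% = buffer negative control and 100% = Enniatin B positive control; higher means more Nile Red kept so more efflux inhibition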
# AGP1-GFP MLPCN – modulators of TOR pathway AGP1-GFP in S. cerevisiae; S. cerevisiae AGP1-GFP multiplex flow cytometry, 3 h; GFP as percent of DMSO wells; GFP response vs DMSO, % at 10 µM; actives 0.02% (n = 320,000); AID 2066;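 active = GFP response relative to DMSO above a set limit, near screen average plus 3 SD, cut at about 150% in these data; inconclusive = fewer than 70 cells counted for the yeast strain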;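 note: median GFP channel fluorescence of the gated AGP1 strain per well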
# LAP4 TOR yeast – modulators of TOR pathway LAP4-GFP in S. cerevisiae. S. cerevisiae LAP4-GFP multiplex, flow cytometry GFP, 3 h; median GFP as percent of DMSO wells. GFP response vs DMSO, % at 10 µM. actives 0.34% (n = 320,000). AID 2023;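 active = GFP response vs DMSO above a set limit, about the screen mean plus 3 SD, cut at about 150% in these data; inconclusive = under 70 cell events counted for the yeast strain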
# RPL19A-GFP yeast – alters RPL19A-GFP fluorescence in TOR pathway yeast screen; actives 0.3% (n = 330,000); percent response vs DMSO, % at 10 µM; S. cerevisiae RPL19A-GFP strain, flow cytometry, 3 h; hits give low values;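 active = percent response vs DMSO below 50%; inconclusive = fewer than 70 events counted for the yeast strain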;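 note: median channel GFP fluorescence of the barcoded RPL19A-GFP strain; ratio of sample median GFP to plate DMSO average so 100% = DMSO; lower means less RPL19A-GFP as with rapamycin TOR inhibition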
# Yeast cmpd fluor – flagged as fluorescent in efflux inhibitor counter-screen; shares compounds with Efflux pump inh; S. cerevisiae AD/pABC3, compound fluorescence, flow cytometry; fluorescence ratio to DMSO, % at 10 µM; actives 4% (n = 1,700); AID 588517;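 active = fluorescence ratio to DMSO above its plate's cutoff, the plate mean ratio plus 5 SD, cut at about 210% in these data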;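 note: unstained yeast with no Nile Red so the signal is compound autofluorescence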
# CaMdr1 efflux inh – inhibitors of Candida albicans Mdr1 efflux pump | actives 1% (n = 1,700) | inhibition, % at 10 µM | AID 588518 | shares compounds with Efflux pump inh | S. cerevisiae AD/CaMDR1, Nile Red efflux, flow cytometry; in the data active = inhibition above about 26%;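 note: 0% = DMSO vehicle and 100% = reference inhibitor; higher means more Nile Red retained so more efflux inhibition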
# Cdr2 pump inh – inhibitors of Candida albicans Cdr2 efflux pump. shares compounds with Efflux pump inh. S. cerevisiae AD/CaCDR2, Nile Red retention, flow cytometry. Nile Red retention ratio vs DMSO, % at 10 µM. actives 4% (n = 1,700). AID 588520; in the data active = Nile Red retention ratio vs DMSO above about 190%;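 note: higher ratio means more blocking of Cdr2 efflux of the dye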
# Cdr1 pump inh – Candida Cdr1 efflux pump inhibition; shares compounds with Efflux pump inh; S. cerevisiae AD/CaCDR1, Nile Red efflux, flow cytometry; inhibition, % at 10 µM; actives 1% (n = 1,700); AID 588522;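 active = inhibition above the screen-wide mean plus twice its standard deviation, cut at about 32% in these data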
# An asterisk follows results filed as active; ? = inconclusive; . = no result shown; [ ] = dose if it differs, or a comment.
SMILES,MEP2 TOR yeast,CIT2 TOR yeast,Efflux pump inh,AGP1-GFP MLPCN,LAP4 TOR yeast,RPL19A-GFP yeast,Yeast cmpd fluor,CaMdr1 efflux inh,Cdr2 pump inh,Cdr1 pump inh
CC(=O)Nc1ccc(N(C(=O)c2ccco2)C(C(=O)NC2CCCC2)c2ccncc2)cc1 (configuration not stated),101.7,103.3,-0.3,105.4,99.2,103.4,.,.,.,.
CC(C)Sc1cc(N2CCCC2)nc(-c2ccccc2Cl)n1,100.2,92.8,0.4,93.2,91.7,87.5,160.8,0.3,105.1,-0.1
CCn1ccc(C(=O)Nc2sc3c(c2C(=O)OC)CCC3)n1,112.4,109.0,0.6*,88.4,94.2,117.8,92.9,0.0,95.4,-0.1
CCC(=O)Nc1ccc(NC(=O)CSc2nnc(-c3ccco3)n2CC)cc1,101.6,114.8,0.1,108.8,102.0,102.8,.,.,.,.
CCCCOc1ccc(C(=O)N/C(=C\c2ccc([N+](=O)[O-])cc2)C(=O)OCc2ccco2)cc1,107.3,105.1,0.4*,98.7,95.8,104.3,155.2,1.7,116.2,0.2
CCN(CC)Cc1c(O)ccc2c(=O)c(-c3ccccc3)coc12,107.1,102.3,1.2*,102.7,93.5,103.8,93.3,-0.4,94.0,-0.1
Clc1ccccc1CSc1nncn1NC/C=C/c1ccccc1,95.7,102.8,7.6*,106.6,106.0,102.8,103.4,-0.1,112.4,0.0
CCOc1ccccc1C(=O)NCC(=O)NCCCSc1ccccc1,109.3,108.5,0.0,98.4,118.2,131.9,.,.,.,.
S=c1[nH]nc(-c2ccco2)n1/N=C/c1cccc(Cl)c1Cl,102.4,85.5,0.0,85.8,99.2,99.6,.,.,.,.
CCOC(=O)c1csc(NC(=O)CN2CCOCC2)n1,110.2,103.5,-0.4,104.3,94.7,106.2,.,.,.,.
O=C(CN1C(=O)CC(c2ccco2)Sc2ccccc21)NCc1ccc2c(c1)OCO2 (configuration not stated),108.0,101.3,9.8*,107.1,104.1,103.0,82.2,-0.1,86.9,-0.3
Cc1ccc(CNS(=O)(=O)c2ccc3c(c2)CCN3C(=O)C2CCC2)cc1,90.9,94.2,0.1,95.7,90.9,99.4,101.8,-0.3,99.3,0.0
CCc1cccc(NC(=O)COC(=O)c2cc([N+](=O)[O-])ccc2N2CCOCC2)c1,97.1,104.1,0.0,104.8,104.8,102.7,.,.,.,.
COc1ccc(S(=O)(=O)n2[nH]c(=O)c(CCO)c2C)cc1,114.5,136.8,0.0,107.6,106.2,94.8,.,.,.,.
Cc1ccc(C(=O)OCC(=O)NCCN2C(=O)CSC2=O)cc1,98.0,95.9,0.5,96.7,84.2,101.9,101.1,-0.2,102.2,0.0
CCOc1ccc(NC2=NCC(=O)N2CCc2ccccc2)cc1,103.5,91.6,0.2,100.4,98.7,84.7,.,.,.,.
CC(C)NC(=O)CSc1nc(N)c(NC(=O)c2ccco2)c(=O)[nH]1,101.5,102.0,-0.1,95.9,92.3,103.1,.,.,.,.
O=C(NC(=S)Nc1ccc2[nH]c(=O)[nH]c2c1)c1ccccc1F,97.9,97.7,0.4,96.2,94.0,99.3,105.0,-0.2,93.0,0.1
Cc1c(NC(=O)CSc2ncnc3ccccc23)c(=O)n(-c2ccccc2)n1C,111.8,94.7,1.0*,106.1,101.5,99.6,95.3,-0.3,90.9,-0.2
